# Results reported in PubChem BioAssay (NCI).
# The panel holds about 83,000 compounds, 20% with a hit somewhere; the sample as a whole holds those more often.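 How to read the values: 0–100, growth inhibition (40 = 60% inhibited); 0, no net growth; -100 to 0, cell death (-40 = 40% of starting cells died; -100 = all dead).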 Values without a mark were called inactive. Activity calls are given as the source filed them. Rule for the calls: active = growth percent below 10; inactive = the rest.
# System: HL-60(TB) leukemia
# Assay: NCI-60 one-dose screen, 48 h (100 = growth as untreated, 0 = no growth, -100 = all killed)
# Settings: 10 µM unless noted
row,Compound,growth
1,Oc1ccc(O)c(-c2ccccc2)c1,35.4%
2,O=C1C(Cl)=C(NCCCN(CCCNC2=C(Cl)C(=O)c3ccccc3C2=O)C2=C(Cl)C(=O)c3ccccc3C2=O)C(=O)c2ccccc21,37.6%
3,Cn1c2ccccc2c2nnc(N/N=C/c3ccccn3)nc21,-46.1% (active)
4,CSc1ccc2c3c(n(C[C@H](O)CO)c(=O)c2c1)-c1ccccc1C3=O,-12.2% (active)
5,C[C@@H]1CC[C@@H]2[C@@H]1[C@H](OC(=O)/C=C/c1ccccc1)[C@]1(C3CCCCC3)C[C@@H](OC(=O)CO)[C@@]2(C)O1,74.5%
6,COCc1cc2c(cc1Br)OCO2,105%
7,CN1C(=O)C2(SCC(C(=O)NCC(=O)OC(C)(C)C)N2C(=O)C2CCCCC2)c2ccccc21 (centres undefined),93.7%
8,CC(C)(C#N)N1CCN(c2ccccc2Cl)CC1,103%
9,COc1cc(-c2cc(-c3nc4ccc(F)cc4[nH]3)[nH]n2)cc(OC)c1OC,-35% (active)
10,COc1cc(C(=O)/C=C/c2cccnc2Nc2ccc(Cl)cc2)cc(OC)c1OC,-27.2% (active)
11,Clc1ccc(-c2cc(-c3ccccc3)nc(N3CCN(CCCNc4ccnc5cc(Cl)ccc45)CC3)n2)cc1,-39% (active)
12,CCCCn1c(-c2ccc(-c3nc(-c4ccc(Cl)cc4)no3)cc2)nc(-c2ccccc2)c1-c1ccccc1,61.4%
13,O=C(NCCNCCO)c1cc([N+](=O)[O-])cc([N+](=O)[O-])c1O,102%
14,COc1ccc(/C(=C\c2cc(OC)c(OC)c(OC)c2)C(=O)N2CCCNCC2)cc1,96.4%
